Results filed as inconclusive are left out. Calls of active or inactive are those of the source. How the source made its calls, unless noted: active means hit-call score of the fitted dose curve at least 0.9, where 1 is the maximum; inactive means score below 0.9.
Legend:
[1] = ATG_NFI_CIS: Attagene CIS-FACTORIAL HepG2 Assay for human Nuclear Factor I (NFI) (AID 2282989); conditions: HepG2 cis-regulatory reporter, NFI response element transcription; actives raise or lower the signal
Method in brief: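 Read-out: reporter mRNA via RT-PCR plus capillary electrophoresis with fluorescence detection. Transiently transfected HepG2 (endogenous TF activity on cis promoters), 24 h compound exposure; gain or loss of signal fitted against DMSO.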

[2] = biological target: Myc proto-oncogene protein (Homo sapiens) (UniProt P01106); assay: ATG_Myc_CIS: Attagene CIS-FACTORIAL HepG2 Assay for human Myelocytomatosis (Myc) Proto-Oncogene Transcription Factor (AID 2282990); conditions: HepG2, Attagene cis-reporter transcription factor activity; actives raise or lower the signal
Chain of Myc proto-oncogene protein (Homo sapiens) (P01106 whole entry, looked up, the tested form may be a part): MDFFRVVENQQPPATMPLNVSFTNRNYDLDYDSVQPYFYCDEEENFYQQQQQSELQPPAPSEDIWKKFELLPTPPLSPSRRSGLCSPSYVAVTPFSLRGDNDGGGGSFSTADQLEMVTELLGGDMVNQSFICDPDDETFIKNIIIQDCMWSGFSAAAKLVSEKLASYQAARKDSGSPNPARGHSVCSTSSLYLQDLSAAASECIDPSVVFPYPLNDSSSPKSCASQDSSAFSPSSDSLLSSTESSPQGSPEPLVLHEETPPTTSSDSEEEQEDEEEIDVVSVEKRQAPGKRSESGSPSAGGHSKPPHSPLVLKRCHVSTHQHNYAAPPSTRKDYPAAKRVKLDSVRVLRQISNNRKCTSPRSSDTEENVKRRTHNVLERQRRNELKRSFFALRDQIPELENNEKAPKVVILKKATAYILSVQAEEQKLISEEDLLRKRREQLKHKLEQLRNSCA
Method in brief: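 After 24 h chemical treatment of HepG2 cells carrying multiplexed cis-regulated reporter constructs, reporter transcripts quantified by RT-PCR and capillary electrophoresis of fluorescent fragments. Gain or loss fitted against DMSO baseline.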

[3] = ATG_NF_kB_CIS: Attagene CIS-FACTORIAL HepG2 Assay for human Nuclear Factor Kappa B (NF-kB) (AID 2282991); conditions: HepG2 Attagene cis-factorial NF-kB reporter mRNA; actives raise or lower the signal
Method in brief: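 Measures mRNA induction of an NF-kB-responsive cis-element reporter in HepG2 cells transfected with multiple reporter units, sampled 24 h post-dosing; quantified by fluorescence after RT-PCR and capillary electrophoresis, fitted for activation or inhibition against DMSO.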

[4] = ATG_NRF2_ARE_CIS: Attagene CIS-FACTORIAL HepG2 Assay for human Nuclear Factor Erythroid 2 Related Factor 2 (NFR2) response to Antioxidant Response Elements (ARE) (AID 2282992); conditions: HepG2 Attagene ARE/NRF2 reporter, transcription factor activity; actives raise or lower the signal;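 on AC50: reporter mRNA level measured by RT-PCR and capillary electrophoresis fluorescence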
Method in brief: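 Fluorescence intensity of reporter-specific cDNA fragments, separated by capillary electrophoresis, reflects mRNA induction in transfected HepG2 cells at 24 h. Activity is fitted bidirectionally, DMSO serving as baseline.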

[5] = ATG_Oct_MLP_CIS: Attagene CIS-FACTORIAL HepG2 Assay for human Octamer-Binding Transcription Factor (Oct) (AID 2282993); conditions: HepG2 Attagene cis-factorial Oct reporter, mRNA; actives raise or lower the signal
Method in brief: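 Read-out: reporter mRNA via RT-PCR plus capillary electrophoresis of 6-FAM-labelled fragments. Transiently transfected HepG2, 24 h exposure, endogenous TF activity on cis elements. Gain or loss of signal fitted relative to DMSO.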

[6] = biological target: Cellular tumor antigen p53 (Homo sapiens) (UniProt P04637); assay: ATG_p53_CIS: Attagene CIS-FACTORIAL HepG2 Assay for human p53 Transcription Factor (AID 2282994); conditions: HepG2 p53 cis-element reporter, Attagene mRNA; actives raise or lower the signal
Chain of Cellular tumor antigen p53 (Homo sapiens) (P04637 whole entry, looked up): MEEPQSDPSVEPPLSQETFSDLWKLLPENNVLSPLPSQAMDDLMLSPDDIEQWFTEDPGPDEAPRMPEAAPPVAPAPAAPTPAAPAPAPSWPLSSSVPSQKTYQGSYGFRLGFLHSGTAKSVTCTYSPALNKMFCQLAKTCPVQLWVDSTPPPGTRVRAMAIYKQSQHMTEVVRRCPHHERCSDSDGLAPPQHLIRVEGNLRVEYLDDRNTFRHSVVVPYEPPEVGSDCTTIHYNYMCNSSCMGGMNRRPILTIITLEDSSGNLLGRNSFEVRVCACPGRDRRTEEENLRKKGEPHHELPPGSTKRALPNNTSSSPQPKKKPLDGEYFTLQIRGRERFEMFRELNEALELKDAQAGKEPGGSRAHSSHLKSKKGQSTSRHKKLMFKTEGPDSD
Method in brief: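 Transiently transfected HepG2 (multiple cis reporter transcription units); exposure 24 h; reporter RNA via RT-PCR, 6-FAM extension, 2 h HpaI digest at 37 C, CE detection; DMSO baseline.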

[7] = biological target: human Peroxisome Proliferator-activated Receptor delta (PPARd), PPARD (gene 5467) (UniProt Q03181); assay: ATG_PPARd_TRANS: Attagene TRANS-FACTORIAL HepG2 Assay for human Peroxisome Proliferator-activated Receptor delta (PPARd) (AID 2283002; active means hit-call score of the fitted dose curve at least 0.9, where 1 is the maximum)
Chain of human Peroxisome Proliferator-activated Receptor delta (PPARd), PPARD (gene 5467) (Q03181 whole entry, looked up, the tested form may be a part): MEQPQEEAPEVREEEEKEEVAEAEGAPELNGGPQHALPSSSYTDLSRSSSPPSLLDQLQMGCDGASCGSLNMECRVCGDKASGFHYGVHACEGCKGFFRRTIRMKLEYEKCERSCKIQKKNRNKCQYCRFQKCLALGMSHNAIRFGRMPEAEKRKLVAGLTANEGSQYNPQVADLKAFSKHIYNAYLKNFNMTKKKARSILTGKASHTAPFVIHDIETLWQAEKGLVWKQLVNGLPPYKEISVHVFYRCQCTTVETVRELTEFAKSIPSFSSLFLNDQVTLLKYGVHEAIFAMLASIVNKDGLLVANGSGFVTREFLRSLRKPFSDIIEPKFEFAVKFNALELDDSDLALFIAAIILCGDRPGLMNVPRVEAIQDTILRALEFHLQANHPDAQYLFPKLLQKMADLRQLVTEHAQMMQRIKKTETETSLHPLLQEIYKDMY
Method in brief: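 Read-out is induced reporter mRNA, quantified by RT-PCR with fluorescent labelling and capillary electrophoresis after 24 h dosing. Cells are HepG2 transiently carrying multiple GAL4-UAS reporter units driven by exogenous NR-GAL4 chimeras; DMSO serves as baseline.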

[8] = biological target: Peroxisome proliferator-activated receptor gamma (Homo sapiens) (UniProt P37231); assay: ATG_PPARg_TRANS: Attagene TRANS-FACTORIAL HepG2 Assay for human Peroxisome Proliferator-activated Receptor-gamma (PPARg) (AID 2283007; active means hit-call score of the fitted dose curve at least 0.9, where 1 is the maximum)
Chain of Peroxisome proliferator-activated receptor gamma (Homo sapiens) (P37231 whole entry, looked up, the tested form may be a part): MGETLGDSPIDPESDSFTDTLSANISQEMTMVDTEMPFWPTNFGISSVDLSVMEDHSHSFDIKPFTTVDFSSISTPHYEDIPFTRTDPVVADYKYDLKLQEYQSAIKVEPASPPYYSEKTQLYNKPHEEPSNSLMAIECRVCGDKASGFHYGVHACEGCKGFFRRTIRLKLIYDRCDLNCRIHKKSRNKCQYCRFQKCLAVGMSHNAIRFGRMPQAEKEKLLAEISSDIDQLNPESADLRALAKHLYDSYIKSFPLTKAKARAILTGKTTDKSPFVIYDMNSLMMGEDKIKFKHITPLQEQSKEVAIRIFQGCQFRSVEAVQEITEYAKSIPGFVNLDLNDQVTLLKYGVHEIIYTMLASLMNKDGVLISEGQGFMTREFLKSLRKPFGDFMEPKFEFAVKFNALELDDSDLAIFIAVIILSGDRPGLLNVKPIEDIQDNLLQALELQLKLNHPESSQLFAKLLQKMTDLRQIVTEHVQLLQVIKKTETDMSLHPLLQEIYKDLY
Method in brief: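 Gain-of-signal endpoint relative to DMSO, derived from reporter mRNA levels quantified by RT-PCR and capillary electrophoresis. Cells were HepG2 transiently expressing a chimeric NR-Gal4 construct with GAL4-UAS reporters, exposed to chemicals for 24 h.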

[9] = biological target: Nuclear receptor subfamily 1 group I member 2 (Homo sapiens) (UniProt O75469); assay: ATG_PXR_TRANS: Attagene TRANS-FACTORIAL HepG2 Assay for human Pregnane X Receptor (PXR) (AID 2283008; active means hit-call score of the fitted dose curve at least 0.9, where 1 is the maximum)
Chain of Nuclear receptor subfamily 1 group I member 2 (Homo sapiens) (O75469 whole entry, looked up, the tested form may be a part): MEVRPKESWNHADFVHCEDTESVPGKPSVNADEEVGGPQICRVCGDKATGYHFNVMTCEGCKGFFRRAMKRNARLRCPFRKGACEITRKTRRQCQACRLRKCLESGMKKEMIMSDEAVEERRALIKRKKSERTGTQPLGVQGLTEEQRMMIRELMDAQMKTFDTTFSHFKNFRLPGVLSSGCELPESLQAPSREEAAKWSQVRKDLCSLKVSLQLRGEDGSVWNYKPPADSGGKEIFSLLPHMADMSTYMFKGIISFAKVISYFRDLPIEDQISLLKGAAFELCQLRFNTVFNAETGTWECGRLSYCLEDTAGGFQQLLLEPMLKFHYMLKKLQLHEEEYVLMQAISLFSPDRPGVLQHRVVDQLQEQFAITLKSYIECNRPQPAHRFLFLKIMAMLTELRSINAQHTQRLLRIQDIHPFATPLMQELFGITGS
Method in brief: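 Transient HepG2 transfectants carrying multiplexed reporter transcription units; PXR activity read through a Gal4 chimera. 24 h exposure. RT-PCR/CE fluorescence; upward curve fit referenced to DMSO.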

[10] = biological target: human RAR-related Orphan Receptor beta (RORb), RORB (gene 6096) (UniProt Q92753); assay: ATG_RORb_TRANS: Attagene TRANS-FACTORIAL HepG2 Assay for human RAR-related Orphan Receptor beta (RORb) (AID 2283010; active means hit-call score of the fitted dose curve at least 0.9, where 1 is the maximum)
Chain of human RAR-related Orphan Receptor beta (RORb), RORB (gene 6096) (Q92753 whole entry, looked up, the tested form may be a part): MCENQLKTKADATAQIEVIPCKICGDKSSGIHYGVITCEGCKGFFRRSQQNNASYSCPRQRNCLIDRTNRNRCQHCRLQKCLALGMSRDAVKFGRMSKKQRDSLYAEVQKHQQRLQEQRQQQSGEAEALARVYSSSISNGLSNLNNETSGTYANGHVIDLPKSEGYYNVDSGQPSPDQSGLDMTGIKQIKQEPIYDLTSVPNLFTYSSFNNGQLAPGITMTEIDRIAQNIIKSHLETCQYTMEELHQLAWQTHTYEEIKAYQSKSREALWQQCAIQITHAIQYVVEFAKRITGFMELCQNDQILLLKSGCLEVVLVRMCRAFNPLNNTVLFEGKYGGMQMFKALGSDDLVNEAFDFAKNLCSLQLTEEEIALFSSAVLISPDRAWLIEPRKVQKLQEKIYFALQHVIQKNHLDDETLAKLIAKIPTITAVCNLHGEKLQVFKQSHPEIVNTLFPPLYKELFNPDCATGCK
Method in brief: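 Read-out is reporter mRNA induction, quantified by RT-PCR with fluorescent capillary electrophoresis, 24 h post-dose in transiently transfected HepG2 expressing exogenous NR-Gal4 chimera. Activity fitted upward versus DMSO.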

[11] = biological target: human Retinoic Acid Receptor beta (RARb), RARB (gene 5915) (UniProt P10826); assay: ATG_RARb_TRANS: Attagene TRANS-FACTORIAL HepG2 Assay for human Retinoic Acid Receptor beta (AID 2283004; active means hit-call score of the fitted dose curve at least 0.9, where 1 is the maximum)
Chain of human Retinoic Acid Receptor beta (RARb), RARB (gene 5915) (P10826 whole entry, looked up, the tested form may be a part): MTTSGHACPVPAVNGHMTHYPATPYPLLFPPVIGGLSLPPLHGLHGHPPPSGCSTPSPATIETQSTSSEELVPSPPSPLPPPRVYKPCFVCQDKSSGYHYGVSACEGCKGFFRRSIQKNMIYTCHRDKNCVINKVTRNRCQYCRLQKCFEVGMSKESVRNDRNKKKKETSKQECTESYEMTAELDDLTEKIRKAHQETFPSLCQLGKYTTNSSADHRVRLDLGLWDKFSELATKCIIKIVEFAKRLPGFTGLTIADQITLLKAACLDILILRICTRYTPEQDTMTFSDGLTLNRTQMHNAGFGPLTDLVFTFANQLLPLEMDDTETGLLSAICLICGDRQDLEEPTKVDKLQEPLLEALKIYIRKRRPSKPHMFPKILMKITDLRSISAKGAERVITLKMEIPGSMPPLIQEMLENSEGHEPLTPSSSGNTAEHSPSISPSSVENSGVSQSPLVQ
Method in brief: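 Fluorescent capillary-electrophoresis detection of GAL4-UAS reporter mRNA defines the endpoint, with induction over DMSO-treated wells scored as activity. Transiently transfected human hepatoma HepG2 cells expressing exogenous NR–Gal4 proteins are exposed to test chemicals for 24 h.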

[12] = biological target: Retinoic acid receptor alpha (Homo sapiens) (UniProt P10276); assay: ATG_RARa_TRANS: Attagene TRANS-FACTORIAL HepG2 Assay for human Retinoic Acid Receptor alpha (RARa) (AID 2283005; active means hit-call score of the fitted dose curve at least 0.9, where 1 is the maximum)
Chain of Retinoic acid receptor alpha (Homo sapiens) (P10276 whole entry, looked up, the tested form may be a part): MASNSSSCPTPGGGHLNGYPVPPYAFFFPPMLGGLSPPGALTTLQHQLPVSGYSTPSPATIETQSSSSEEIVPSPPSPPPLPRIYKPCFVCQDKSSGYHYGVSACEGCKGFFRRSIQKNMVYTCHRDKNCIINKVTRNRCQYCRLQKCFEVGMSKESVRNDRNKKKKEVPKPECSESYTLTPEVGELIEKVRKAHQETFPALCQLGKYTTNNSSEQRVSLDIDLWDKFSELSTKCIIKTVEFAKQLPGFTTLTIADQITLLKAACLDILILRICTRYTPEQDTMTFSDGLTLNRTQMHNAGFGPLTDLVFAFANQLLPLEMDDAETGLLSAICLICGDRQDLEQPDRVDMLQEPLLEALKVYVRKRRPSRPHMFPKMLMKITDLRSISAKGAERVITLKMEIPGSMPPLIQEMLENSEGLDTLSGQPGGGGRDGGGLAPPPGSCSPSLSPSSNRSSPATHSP
Method in brief: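 Reporter transcripts, measured by RT-PCR with fluorescent labeling and capillary electrophoresis after 24 h dosing, reflect activity of an exogenous human RARa–GAL4 fusion in transiently transfected HepG2. Fitted for increase relative to DMSO.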

[13] = biological target: human Peroxisome Proliferator-activated Receptor alpha (PPARa), PPARA (gene 5465) (UniProt Q07869); assay: ATG_PPARa_TRANS: Attagene TRANS-FACTORIAL HepG2 Assay for human Peroxisome Proliferator-activated Receptor alpha (PPARa) (AID 2283001; active means hit-call score of the fitted dose curve at least 0.9, where 1 is the maximum)
Chain of human Peroxisome Proliferator-activated Receptor alpha (PPARa), PPARA (gene 5465) (Q07869 whole entry, looked up, the tested form may be a part): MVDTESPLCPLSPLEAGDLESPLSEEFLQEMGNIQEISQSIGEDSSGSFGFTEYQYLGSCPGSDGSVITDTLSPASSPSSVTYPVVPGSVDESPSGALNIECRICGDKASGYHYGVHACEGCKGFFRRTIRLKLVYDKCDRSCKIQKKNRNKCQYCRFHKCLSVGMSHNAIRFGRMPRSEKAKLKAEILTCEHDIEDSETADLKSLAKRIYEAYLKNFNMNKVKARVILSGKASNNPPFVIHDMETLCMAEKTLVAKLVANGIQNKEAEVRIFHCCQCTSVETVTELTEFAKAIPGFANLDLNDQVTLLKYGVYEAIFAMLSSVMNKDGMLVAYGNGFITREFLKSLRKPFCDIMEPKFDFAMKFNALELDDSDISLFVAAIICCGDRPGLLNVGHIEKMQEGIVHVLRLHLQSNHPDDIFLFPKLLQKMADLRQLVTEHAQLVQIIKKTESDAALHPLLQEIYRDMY
Method in brief: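 Reporter transcripts quantified by RT-PCR plus capillary electrophoresis after 24 h treatment, fitted upward relative to DMSO. Cells: human HepG2 transiently carrying multiple GAL4-UAS reporter units driven by NR-Gal4 chimeras.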

[14] = biological target: human Retinoic Acid Receptor gamma (RARg), RARG (gene 5916) (UniProt P13631); assay: ATG_RARg_TRANS: Attagene TRANS-FACTORIAL HepG2 Assay for human Retinoic Acid Receptor gamma (RARg) (AID 2283009; active means hit-call score of the fitted dose curve at least 0.9, where 1 is the maximum)
Chain of human Retinoic Acid Receptor gamma (RARg), RARG (gene 5916) (P13631 whole entry, looked up, the tested form may be a part): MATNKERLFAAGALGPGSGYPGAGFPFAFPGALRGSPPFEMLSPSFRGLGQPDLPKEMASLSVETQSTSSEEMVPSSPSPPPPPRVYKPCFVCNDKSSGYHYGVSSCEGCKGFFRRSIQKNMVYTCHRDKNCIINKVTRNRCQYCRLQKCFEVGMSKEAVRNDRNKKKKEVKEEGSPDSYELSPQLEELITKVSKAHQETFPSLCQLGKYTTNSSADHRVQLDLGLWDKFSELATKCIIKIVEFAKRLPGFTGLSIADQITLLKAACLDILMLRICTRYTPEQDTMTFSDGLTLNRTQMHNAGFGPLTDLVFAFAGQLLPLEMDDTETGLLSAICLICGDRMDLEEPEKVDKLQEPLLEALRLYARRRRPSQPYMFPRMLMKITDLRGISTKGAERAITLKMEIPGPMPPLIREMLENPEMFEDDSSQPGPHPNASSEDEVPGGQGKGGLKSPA
Method in brief: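 Transactivation of exogenous RARg-Gal4 fusion measured as reporter transcript induction after 24 h in transfected HepG2 cells. RNA reverse-transcribed, amplified, fluorescently labeled and resolved by capillary electrophoresis; increase relative to DMSO.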

Measured: AC50

CC1=CCC2C(C1)C2(C)C (stereo not given)
active: [3] 49.1 µM | [4] 48.8 µM | [9] 10.7 µM
inactive: [1] | [2] | [5] | [6] | [7] | [8]

Clc1nc(C(Cl)(Cl)Cl)c(Cl)c(Cl)c1Cl
inactive: [2] | [3] | [5] | [6] | [7] | [10]
active: [1] 52.4 µM | [4] 27.6 µM | [8] 1.45 µM | [9] 21.2 µM

Fc1c(F)c(F)c(Br)c(F)c1F
not listed: [10] | [13] | [14]
inactive: all other assays above

CC1CCC(C(C)(C)O)CC1 (stereo not given)
not listed: [7] | [8] | [11] | [12] | [14]
inactive: all other assays above

COC(C)CCO (stereo not given)
active: [4] 63.3 µM | [5] 151 µM | [6] 162 µM
not listed: [7] | [10] | [13]
inactive: all other assays above

CCCCCCCCCCN
inactive: [1] | [2] | [3] | [4] | [5] | [6] | [7]

COc1cccc(OC)c1
inactive: [1] | [2] | [3] | [4] | [5] | [6] | [7] | [8]

C[Si](O[Si](C)(C)C)O[Si](C)(C)C
not listed: [10] | [11] | [12] | [13] | [14]
inactive: all other assays above

CCCCCCCCCCCCN
active: [3] 15 µM | [4] 17.8 µM
inactive: [1] | [2] | [5] | [6] | [13] | [10]

COc1ccc(Nc2ccccc2)c(C)c1
active: [3] 151 µM | [4] 79.9 µM | [8] 31.5 µM | [9] 11.1 µM
inactive: [1] | [2] | [5] | [6] | [7]

OCC(CO)(CO)COCC(CO)(CO)CO
inactive: [1] | [2] | [3] | [4] | [5] | [6] | [13] | [9]

C=CC(C)(C)O
inactive: [1] | [2] | [3] | [4] | [5] | [6] | [8] | [9]

COC(C(=O)O)c1ccccc1 (stereo not given)
inactive: [1] | [2] | [3] | [4] | [5] | [6] | [7] | [9]
